These results are taken from ChEMBL document CHEMBL5308541, “MAIP: An Open-Source Tool to Enrich High-Throughput Screening Output and Identify Novel, Druglike Molecules with Antimalarial Activity” (ACS Med Chem Lett, 2023).

The campaign covered roughly 150,000 compounds. About 540 (0.36%) showed an effect of 50% or more. Shown is part of a subset that was picked to be rich in strong results.

This assay concerns Plasmodium falciparum. As to the kind of experiment: Primary screen in NF54 nanoGlo assay, in single point, at 2uM, 72h; a lower Z score goes with more inhibition. Format: functional, Erythrocyte. To be noted: timepoint 72 hour.
As a reminder, the % Inhibition is the relative decrease from the control value, in per cent. As to `CCN1CCN([C@H]2CCN(c3ccnc4ccncc34)C2)CC1`, the “% Inhibition” value is 96% and the Z score is listed as -14.59.

With `CCN1CCN([C@H]2CCN(c3nccc4nccnc34)C2)CC1`, the “% Inhibition” value was 2% and the Z score is -0.37.

In the case of `CCN(C)CC(O)CN1CCC(Oc2cccnc2N2CCCC2)C1` (stereo not given), the “% Inhibition” value is given as -5% and the Z score is listed as 1.05.

For the compound `COc1ccc2nc(C)cc(NCc3cccc(NC(=O)c4ccco4)c3)c2c1`, the “% Inhibition” value turned out to be 93% and the Z score is -18.52.

For the compound `CN(C)Cc1cccc(CCNCc2csc(-c3ccc(C(F)(F)F)cc3)n2)c1`, the “% Inhibition” value was 51% and the Z score is given as -11.09.

On to `CN1CC(=O)N2C[C@@H](NC(=O)c3cccc(-c4ccc(N)nc4)c3)C[C@H]2C1=O`, for which the “% Inhibition” value is -16% and the Z score is recorded as 2.42.

For `Cc1n[nH]nc1C(=O)Nc1ccc2[nH]c(-c3cccc(F)c3)nc2c1`, the “% Inhibition” value amounted to 1% and the Z score is recorded as -0.2.

Consider `Cc1ccc2nc(-c3cccc(NC(=O)c4ccc(OC(F)(F)F)c(Cl)c4)c3)[nH]c2n1`, for which the “% Inhibition” value is given as 57% and the Z score is -12.27.

In the case of `CNC(=O)[C@@H]1CC2(CCN(CC3CCCCC3)CC2)CN1c1ccc(C#N)c(C(F)(F)F)c1`, the “% Inhibition” value is -15% and the Z score came to 2.59.

Take `N#Cc1ccc(N2C[C@H](COCC3CC3)C3(CCN(Cc4cccc(O)c4)CC3)C2)cc1C(F)(F)F`: the “% Inhibition” value is given as 82% and the Z score is given as -14.34.
